The values that follow come from PubChem BioAssay AID2116 (The Scripps Research Institute Molecular Screening Center, 2009).

The test deals with HEK Patch Clamp Assay. Briefly: TRPML3 and TRPML2 channel agonists, cell-based, patch clamp, Fura-2 profiling panel (AID 2116). The following applies: HEK293 cells expressing TRPML3-YFP; patch clamp current at -80 mV. (In patch-clamp work, channel activity is measured electrically.)

Calls of active or inactive are those of the source. The rule behind the calls is not given here.

For the molecule `Cc1ccc(S(=O)(=O)Nc2ccccc2-c2ccccc2)cc1`, the current density was -0.003 nA/pF and the outcome was “inactive; no effect on six other TRP channels”.
On the same counts, the results for `O=S(=O)(NC1CCCCC1N1CCOCC1)c1ccc(Cl)cc1` (stereo not given) are -0.003 nA/pF and “inactive; no effect on six other TRP channels”.
On the same counts, the results for `O=S(=O)(Nc1ccccc1N1CCCCC1)c1ccc(Cl)s1` are -0.004 nA/pF and “inactive; no effect on six other TRP channels”.
For `O=S(=O)(Nc1ccccc1N1CCOCC1)c1ccc(Cl)s1`, in that order: -0.005 nA/pF and “inactive; no effect on six other TRP channels”.
Take `Cc1ccc(N2CCN(S(=O)(=O)N3CCCCC3)CC2)c(C)c1`: the current density was -0.007 nA/pF and the outcome is “inactive; no effect on six other TRP channels”.
